According to PubChem BioAssay AID1159580 (chemical genetic matrix, 2015):
“And” between values parts separate entries of the source, which are not always exact repeats. Equal values may be shown once. Among all 5,500 compounds or so, about 2,000 (36%) were called active. Not shown: some 18% with an inconclusive outcome. Rule as the data show it: active = normalized growth mostly below about 0.91 (no sharp cut-off); inconclusive = no clear call, values can overlap the other calls; inactive = mostly above about 0.92. This is one part of the list.

Assay: chemical genetic growth profiling, strain panel (AID 1159580);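 also: tested at 20 µM; growth read once vehicle control cultures reached saturation at 30 °C; 1 = growth at the plate median or of vehicle wells; lower values mean less growth of the strain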
Conditions: S. cerevisiae deletion strains, growth OD

Measured: normalized growth

NCCCCN
inactive: locus YAL013W, strain DEP1, hits give low values 1.02 | locus YAL040C, strain CLN3, hits give low values 1.07 | locus YBR021W, strain FUR4, hits give low values 1.02 | locus YBR229C, strain ROT2, hits give low values 1 | locus YCL029C, strain bik1, hits give low values 0.99 | locus YCL061C, strain MRC1 (second series), hits give low values 0.999 | locus YDL035C, strain GPR1, hits give low values 1.04 | locus YDL074C, strain BRE1, hits give low values 1.01 | locus YDL101C, strain DUN1, hits give low values 1.01 | locus YDL185W, strain tfp1, hits give low values 1.02 | locus YDL192W, strain arf1, hits give low values 1.01 | locus YDR101C, strain arx1, hits give low values 0.971 | locus YDR150W, strain NUM1, hits give low values 1.01 | locus YDR162C, strain NBP2, hits give low values 1.04 | locus YDR318W, strain mcm21, hits give low values 1.01 | locus YDR363W, strain ESC2, hits give low values 1.03 | locus YDR388W, hits give low values 1.01 | locus YDR502C, strain sam2, hits give low values 0.994 | locus YEL061C, strain CIN8, hits give low values 1.01 | locus YER002W, strain NOP16, hits give low values 1 | locus YER110C, hits give low values 1.01 | locus YER155C, strain BEM2, hits give low values 1.01 | locus YER167W, strain BCK2, hits give low values 1.02 | locus YGL078C, strain dbp3, hits give low values 0.995 | locus YGL086W, strain mad1, hits give low values 0.985 | locus YGL248W, strain PDE1, hits give low values 1 | locus YGR078C, strain PAC10, hits give low values 0.999 | locus YGR135W, strain pre9, hits give low values 1.06 | locus YGR229C, strain SMI1, hits give low values 1.02 and 1.01 | locus YGR252W, strain gcn5, hits give low values 1.04 | locus YHR030C, strain SLT2, hits give low values 1 and 0.949 | locus YHR079C, strain IRE1 (second series), hits give low values 1 | locus YHR079C, strain IRE1, hits give low values 0.969 | locus YHR094C, strain hxt1, hits give low values 1.01 | locus YHR129C, strain ARP1, hits give low values 1.01 | locus YHR200W, strain rpn10, hits give low values 1 | locus YIL066C, strain RNR3, hits give low values 1.01 | locus YIL073C, strain SPO22, hits give low values 1.11 | locus YIL125W, strain kgd1, hits give low values 0.997 | locus YIR030C, strain dcg1, hits give low values 0.999 | locus YJL095W, strain BCK1, hits give low values 1.01 and 0.994 | locus YJL134W, strain LCB3, hits give low values 1.01 | locus YJL168C, strain set2, hits give low values 1.01 | locus YJL187C, strain SWE1 (second series), hits give low values 1.01 | locus YJR043C, strain POL32, hits give low values 1 | locus YJR066W, strain TOR1, hits give low values 0.93 | locus YJR075W, strain HOC1, hits give low values 1.01 | locus YKL009W, strain mrt4, hits give low values 0.99 | locus YKL068W, hits give low values 0.999 | locus YKL085W, strain MDH1 (second series), hits give low values 1 | locus YKL085W, strain MDH1, hits give low values 1 | locus YKL190W, strain CNB1, hits give low values 0.999 | locus YKR001C, strain vps1, hits give low values 1 | locus YLR039C, strain RIC1, hits give low values 1.05 | locus YLR058C, strain SHM2, hits give low values 1.01 | locus YLR102C, strain apc9, hits give low values 1 | locus YLR113W, strain HOG1, hits give low values 1.01 | locus YLR262C, strain YPT6, hits give low values 1.06 | locus YLR268W, strain sec22, hits give low values 0.996 | locus YLR330W, strain CHS5, hits give low values 1.01 | locus YLR342W, strain FKS1 (second series), hits give low values 1.07 | locus YLR371W, strain rom2, hits give low values 1 | locus YLR418C, strain cdc73, hits give low values 1.03 | locus YML016C, strain PPZ1, hits give low values 1 | locus YML032C, strain rad52, hits give low values 0.992 | locus YML124C, strain tub3, hits give low values 1 | locus YMR078C, strain ctf18, hits give low values 1 | locus YMR223W, strain ubp8, hits give low values 1.05 | locus YMR307W, strain GAS1, hits give low values 1.07 and 1.01 | locus YNL067W, strain RPL9B, hits give low values 1 | locus YNL128W, strain TEP1, hits give low values 1.01 | locus YNL153C, strain GIM3, hits give low values 1 | locus YNL175C, strain NOP13, hits give low values 1 | locus YNL183C, strain NPR1, hits give low values 0.961 | locus YNL197C, strain WHI3, hits give low values 1 | locus YNL224C, strain SQS1, hits give low values 1 | locus YNL233W, strain BNI4, hits give low values 1.01 | locus YNL250W, strain rad50, hits give low values 1.03 | locus YNL271C, strain bni1, hits give low values 1.01 | locus YNL298W, strain CLA4, hits give low values 1.01 | locus YNL307C, strain MCK1, hits give low values 1.02 | locus YNR052C, strain pop2, hits give low values 1 | locus YOL012C, strain htz1 0.897 | locus YOL147C, strain pex11, hits give low values 1.01 | locus YOR061W, strain CKA2, hits give low values 1 | locus YOR069W, strain VPS5, hits give low values 1.01 | locus YOR083W, strain WHI5 (second series), hits give low values 1.01 | locus YOR136W, strain idh2, hits give low values 0.992 | locus YOR144C, strain elg1, hits give low values 1 | locus YOR184W, strain ser1, hits give low values 1 | locus YOR231W, strain MKK1, hits give low values 0.957 | locus YOR316C, strain cot1, hits give low values 1 | locus YPL055C, strain LGE1, hits give low values 0.99 | locus YPL241C, strain CIN2, hits give low values 1.01 | locus YPL256C, strain CLN2, hits give low values 0.958 | locus YPR119W, strain clb2, hits give low values 0.994 | locus YPR141C, strain kar3, hits give low values 1 | locus YPR163C, strain tif3, hits give low values 1.01 | locus YPR167C, strain met16, hits give low values 1 | strain wtn01, hits give low values 0.995
